RORg inh: ROR gamma (mouse) transcription inhibition | P51450 | Drosophila S2 Gal4-RORgamma UAS-luciferase reporter, 20 h | Potency, µM (doses to about 53.6 µM), for the others: at the top dose activity change, negative = inhibition, actives largely listed as inhibitors | 5.4% of 310,000 active | AID 2551; note: potency is the fitted concentration of half-maximal effect; nearly all actives have a fitted effect of over 60% in size
Target sequence (P51450 whole entry, looked up, the tested form may be a part): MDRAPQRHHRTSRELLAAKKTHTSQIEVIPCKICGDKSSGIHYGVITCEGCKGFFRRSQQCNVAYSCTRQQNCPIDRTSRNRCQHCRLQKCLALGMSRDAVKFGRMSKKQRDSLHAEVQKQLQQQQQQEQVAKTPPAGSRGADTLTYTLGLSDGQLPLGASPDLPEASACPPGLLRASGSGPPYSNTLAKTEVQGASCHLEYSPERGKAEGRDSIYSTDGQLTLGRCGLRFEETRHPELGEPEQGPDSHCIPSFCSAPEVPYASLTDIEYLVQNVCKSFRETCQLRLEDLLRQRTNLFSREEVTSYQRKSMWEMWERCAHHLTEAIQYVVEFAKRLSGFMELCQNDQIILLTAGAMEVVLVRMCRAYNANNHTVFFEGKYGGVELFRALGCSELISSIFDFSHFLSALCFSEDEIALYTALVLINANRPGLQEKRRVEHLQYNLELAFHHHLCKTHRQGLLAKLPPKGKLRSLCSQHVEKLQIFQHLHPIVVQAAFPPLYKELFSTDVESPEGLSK
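Using a luciferase readout, inhibitors were identified by reduced reporter activity in Drosophila cells coexpressing a copper-inducible Gal4–ROR gamma fusion and UAS-driven Photinus luciferase, incubated 20 hr after 700 uM copper sulfate.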
TDP1 cell CPT: growth inhibition of DT40 Tdp1-/-;hTDP1 cells with camptothecin (screen for TDP1 inhibitors). chicken DT40 Tdp1-/-;hTDP1 cells + 20 nM CPT, ATP luminescence, 48 h. Potency, µM (highest dose often 46.2 µM), inactives show top-dose activity change, negative = growth inhibition, actives largely listed as inhibitors. 12% of 420,000 active. AID 686979; note: potency is the fitted concentration of half-maximal effect; nearly all actives have a fitted effect of over 55% in size
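Cell growth measured by CellTiter-Glo luminescence after a minimum 48 h, 37 C compound exposure with 20 nM CPT in Tdp1-knockout DT40 cells stably expressing hTDP1, seeded 400/well; qHTS titration format.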
LDHA block: LDHA (human) enzyme inhibition; purified LDHA, NADH/diaphorase-resazurin fluorescence; stronger effect = lower value; activity change, % (values are at about 110 or 230 µM); 0.15% of 480,000 active; AID 1347041; in the data active = activity change below about -30%; inconclusive = mostly about -25% to -30%;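 note: plate controls were DMSO wells for no effect and wells without enzyme for full effect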
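Remaining NADH was detected by diaphorase (0.133 mg/mL) converting 37 µM resazurin to fluorescent resorufin, read at 0 and 20 minutes. The preceding 5-minute room-temperature reaction used 2 nM LDHA, 0.2 mM sodium pyruvate and 0.06 mM NADH at pH 7.4.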
Gal4-VP16 FLuc: Gal4-VP16 reporter inhibition counter-screen. Drosophila S2 Gal4-VP16 UAS-luciferase, luminescence, 20 h. Potency, µM (highest dose often 53.6 µM), for inactives: at the top dose activity, negative = inhibition, hits mostly inhibitors. 3.5% of 310,000 active;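 note: Gal4-VP16 expression switched on by copper sulfate through the metallothionein promoter; potency is the fitted concentration of half-maximal effect; nearly all actives have a fitted effect of over 50% in size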
IL-1B inflam inh: blocks inflammasome-driven IL-1 beta release; THP-1 LPS/ATP IL-1B secretion, AlphaLISA, 16 h; stronger effect = lower value; 4.7% of 360,000 active; AID 743279; activity change, % at 57.5 µM; in the data active = activity change below about -50%; inconclusive = mostly about -30% to -49%
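THP-1 cells pretreated 1 hr with compounds (up to 57.5 uM final), then stimulated with LPS (250 ng/mL final) plus ATP (1.25 mM final); secreted IL-1B measured by AlphaLISA after 16 hr, decreased signal indicating inhibition.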
TDP1 cell noCPT: qHTS for Inhibitors of human tyrosyl-DNA phosphodiesterase 1 (TDP1): qHTS in cells in absence of CPT. DT40 Tdp1-/- hTDP1 cells, no CPT, ATP luminescence, 48 h. Potency, µM (titrated, usually from 46.2 µM), for the others: at the top dose activity change, negative = growth inhibition, usual class: inhibitors. 15% of 420,000 active; note: potency is the fitted concentration of half-maximal effect; nearly all actives have a fitted effect of over 55% in size
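Readout: luminescence from CellTiter-Glo after 30 min in the dark at RT. Cells: DT40 Tdp1-/- with stable hTDP1, 400/well. Exposure: compounds alone, ≥48 hr, 37 °C.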
The depositor's hits bear a star; ? = inconclusive; / = not tested or not shown. Shown are actives, neighbours in structure and some others; about 18% of the full set was active somewhere. Unless noted, calls come from the whole dose curve; as a rule, active = well fitted curve in the direction sought with a large enough effect; inconclusive = small, poorly fitted or top-dose-only effect, or another doubt; inactive = no such curve, though single readings can be large; an effect the other way counts as inactive or inconclusive. Unless noted, % is set by controls: 0 for no effect and ±100 for the full control effect.

SMILES | RORg inh | TDP1 cell CPT | LDHA block | Gal4-VP16 FLuc | IL-1B inflam inh | TDP1 cell noCPT
CN(C)c1ccc(C2CNC(c3ccc(Cl)c([N+](=O)[O-])c3)c3[nH]c4ccccc4c32)cc1 (stereo not drawn) | -6% | 23µM* | 2 | 3% | -25 | 18µM*
CCc1ccc(CN(Cc2ccco2)c2cnc(S(C)(=O)=O)nc2C(=O)Nc2cccc(C)c2)cc1 | / | 13µM* | 2 | / | / | 21µM*
CN(Cc1ccccc1)C(=O)c1nc2ccccn2c1CN1CCc2sccc2C1 | -11% | -22% | 1 | ? | -94* | ?
O=C(OCc1ccc(-c2ccccc2)cc1)c1ccc(CO)cc1 | / | / | 1 | / | / | /
CCOc1[nH]c(/N=C/c2ccccc2)c(C#N)c1C#N | / | 6.3µM* | 2 | / | / | -25%
Cc1ccc(CNC(=O)c2cccn2-c2nnc(N3CCCCC3)s2)cc1 | / | 21µM* | 2 | / | / | 23µM*
CCOC(=O)c1c(NC(=O)COc2ccc(OC)cc2)sc(C(=O)N(CC)CC)c1C | / | ? | 2 | / | / | 7.3µM*
CCOC(=O)c1c(S(=O)(=O)NCC(=O)N2CCC(C)CC2)c(C)n(C)c1C | / | / | -14 | / | / | /
O=C(Nc1nc2n(n1)C(c1ccccc1)C=C(c1ccccc1)N2)c1ccc(Cl)c([N+](=O)[O-])c1 (stereo not drawn) | / | 12µM* | 0 | / | / | 12µM*
CC(=O)NCCC(=O)Nc1cccc(S(=O)(=O)N(C)c2ccccc2)c1 | 26% | -7% | -3 | -9% | 24 | 3%
CCn1cnc2c1c(=O)n(CC(=O)Nc1ccccc1N1CCCC1=O)c(=O)n2Cc1ccccc1 | / | / | 4 | / | / | /
O=C(NCC(c1cccs1)N1CCCC1)c1cc2ccccc2oc1=O (stereo not drawn) | / | / | -3 | / | / | /
O=C(Nc1ccc(S(=O)(=O)NC2=NCCCCC2)cc1)c1ccc([N+](=O)[O-])s1 | / | 5.2µM* | -2 | / | -57* | 10µM*
CN(c1ccccc1)S(=O)(=O)c1cccc(NC(=O)c2cccc(C#N)c2)c1 | / | ? | -3 | / | ? | 15µM*
Cc1ccccc1NC(=O)c1sc(N)c(C#N)c1C | / | / | -2 | / | / | /
COCCn1c(SCC(=O)N2CCCc3ccccc32)nc2c(c1=O)SC(C)C2 (stereo not drawn) | -3% | ? | -5 | 0% | -24 | ?
CN(C)CC(=O)c1ccc(-c2ccccc2)cc1 | ? | -2% | -1 | -14% | -7 | -5%
COC(=O)c1[nH]c2ccc(C)cc2c1NC(=O)CN1CCc2cc(OC)c(OC)cc2C1 | ? | 16µM* | -2 | -7% | -12 | 23µM*
Cc1noc2ncnc(N3CCN(c4ccccc4F)CC3)c12 | / | 21µM* | 1 | / | / | 23µM*
O=C(NCCc1c[nH]c2ccccc12)c1cc2ccccc2[nH]1 | / | / | 1 | / | / | /
CC1CCN(S(=O)(=O)c2cccc(C(=O)N(Cc3ccccc3)c3ccccn3)c2)CC1 | 17% | ? | -9 | 12% | 0 | ?
CC(=O)c1c(N2CCC(C(N)=O)CC2)nc(=S)n(-c2ccccc2)c1C | -11% | -2% | -5 | -6% | 15 | -7%
COc1ccc(-c2nn(-c3ccccc3)cc2/C=N/NC(=S)NC(C)C)cc1OC | 1.4µM* | 23µM* | -5 | 2.2µM* | ? | 18µM*
O=C(NC1CCCC1)c1csc2ccccc12 | / | / | 4 | / | / | /
Cc1cccc(NS(=O)(=O)c2cccc(C(=O)N3CCCCCC3)c2)c1 | / | ? | -7 | / | 8 | ?
SMILES | RORg inh | TDP1 cell CPT | LDHA block | Gal4-VP16 FLuc | IL-1B inflam inh | TDP1 cell noCPT
O=C(Nc1ccccc1)c1ccc(Nc2c([N+](=O)[O-])cc([N+](=O)[O-])c3ccccc23)cc1 | 14% | 7.3µM* | -2 | 2% | 7 | 10µM*
CN(Cc1ccc(-n2cccn2)cc1)C(=O)c1cnn2c1NC(c1ccco1)CC2C(F)(F)F (stereo not drawn) | -10% | 23µM* | -2 | -15% | -54* | 16µM*
Cc1ccc(C2(COC(=O)C(C)C)CO2)c(OC(=O)C(C)C)c1 (stereo not drawn) | -7% | -18% | 1 | 8.9µM* | 28 | -20%
O=C(c1ccc2c(c1)N(Cc1ccc(F)cc1)C(=O)c1ccccc1S2=O)N1CCC(Cc2ccccc2)CC1 (stereo not drawn) | / | 16µM* | 2 | / | / | 15µM*
O=C(COC(=O)c1ccccc1OCc1ccc(F)cc1)NCC1CCCO1 (stereo not drawn) | / | ? | -11 | / | 0 | ?
Cc1ccc(C)c(N2CCN(C(=O)c3ccc(Cn4c(=S)[nH]c5ccc(N6CCOCC6)cc5c4=O)cc3)CC2)c1 | 2.8µM* | ? | -5 | -5% | 7 | 15µM*
Fc1ccc(NC(=S)N2CCN(c3ncccn3)CC2)cc1 | ? | -1% | -6 | 17% | -3 | -4%
O=C(C1CCCN(S(=O)(=O)c2cccc3nsnc23)C1)N1CCN(c2ccccc2)CC1 (stereo not drawn) | / | 16µM* | 0 | / | / | 21µM*
COc1cc2c3c(cccc3c1)C(=O)N(CCN1CCCC1)C2=O | / | 0.037µM* | -2 | / | -10 | 0.1µM*
CCOc1ccc(-c2cc3nc(C4CCN(C(=O)OC(C)(C)C)CC4)c(C(=O)Nc4c(C)cccc4C)cn3n2)cc1 | / | 15µM* | -8 | / | / | 13µM*
Cc1ccc(N2CCN(/N=C/C3=C(N4CCOCC4)C(=C\c4ccccc4)/CC3)CC2)cc1 | 9% | -16% | -3 | 0% | 0 | 8%
COc1ccccc1NC(=S)NNC(=S)Nc1ccc(OC(F)F)cc1 | 39% | ? | -9 | 29% | -86* | 21µM*
CCCCC(=O)N(C)c1c(CC)nc2c(OCC(=O)c3ccc(Cl)cc3Cl)cccn12 | / | 23µM* | 2 | / | / | ?
Cc1ccccc1-c1nc(CN2CCC(C(=O)NCCCN3CCCC3)CC2)c(C)o1 | 10% | ? | -11 | -13% | -26 | ?
CCc1nc(N2CCN(C(=O)c3ccccc3)CC2)c2c3c(sc2n1)CCCC3 | -3% | ? | -2 | -15% | -78* | 23µM*
COc1ccccc1CN(C)C(=O)Cc1nn(C)c(=O)c2ccccc12 | / | / | 0 | / | / | /
CCCCn1cc(S(=O)(=O)c2ccc(CC)cc2)c(=O)c2cc(F)c(N3CCCC(C)C3)cc21 (stereo not drawn) | / | 23µM* | -7 | / | / | 23µM*
C#CCN(C(=O)Cn1c(=O)c2c(ncn2C)n(C)c1=O)C1CCCCC1 | / | / | 3 | / | / | /
CCC(=O)NNc1nc2c(C)cc(C)cc2s1 | 13µM* | ? | 13 | ? | -3 | 0%
O=C(Nc1ccccc1C(=O)O)c1cccc(F)c1 | / | -3% | -4 | / | 0 | -6%
O=Cc1c(Sc2ccccn2)nc2ccccn2c1=O | ? | ? | 1 | ? | -86* | ?
CCN(C(=O)C(=O)c1c[nH]c2ccccc12)c1cccc(Cl)c1 | / | / | 4 | / | / | /
O=C(c1cc2ccccc2oc1=O)N1CCC(N2CCCCC2)CC1 | / | / | -3 | / | / | /
